Assay results from PubChem BioAssay AID2620 (National Center for Advancing Translational Sciences (NCATS), 2010).
Inconclusive results are not listed. Calls of active or inactive are those of the source. The call rests on the fitted dose curve; in most records, active means well fitted curve in the direction sought with a large enough effect; inconclusive means small, poorly fitted or top-dose-only effect, or another doubt; inactive means no such curve, though single readings can be large or run the other way.

Each molecule was assayed against Pyruvate kinase PKM (Homo sapiens) (UniProt P14618) (assay: Secondary LDH Assay for Activators of Human Pyruvate Kinase M1 Isoform: for Probe SAR). Settings: purified hPK-M1, LDH-coupled NADH fluorescence kinetic; series mostly up to 58.2 µM.
Sequence of Pyruvate kinase PKM (Homo sapiens) (P14618 whole entry, looked up, canonical isoform): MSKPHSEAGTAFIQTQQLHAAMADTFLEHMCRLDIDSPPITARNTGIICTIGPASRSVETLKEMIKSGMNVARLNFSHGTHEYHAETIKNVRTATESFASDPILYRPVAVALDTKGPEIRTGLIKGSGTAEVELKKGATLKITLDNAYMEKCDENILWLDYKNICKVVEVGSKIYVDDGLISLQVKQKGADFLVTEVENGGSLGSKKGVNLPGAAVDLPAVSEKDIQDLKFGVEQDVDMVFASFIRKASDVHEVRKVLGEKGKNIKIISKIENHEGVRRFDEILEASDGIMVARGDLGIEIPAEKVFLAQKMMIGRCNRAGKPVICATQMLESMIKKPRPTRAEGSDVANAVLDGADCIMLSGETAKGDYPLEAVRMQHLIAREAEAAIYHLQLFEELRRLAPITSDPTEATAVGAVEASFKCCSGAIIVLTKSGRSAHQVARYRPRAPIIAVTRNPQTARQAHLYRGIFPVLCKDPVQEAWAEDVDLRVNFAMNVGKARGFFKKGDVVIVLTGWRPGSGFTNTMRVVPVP
Excerpt: NIH Chemical Genomics Center [NCGC]
Matthew G. Vander Heiden, M.D., Ph.D. [Harvard Medical School, 77 Avenue Louis Pasteur, Boston, MA 02115]
Human pyruvate kinase […] (hPK-M1)enzyme was supplied as a highly purified (>95% pure) preparation from Harvard Medical School and a secondary assay was used to evaluate compounds. This assay couples the formation of pyruvate from […] using lactate dehydrogenase (LDH) and NADH. The depletion of NADH is followed in a fluorescent-based kinetic assay that follows the formation of pyruvate to lactate, as catalyzed LDH. Pyruvate kinase substrates, PEP and ADP, were present in the assay at 0.1 mM and 4 mM respectively. In this kinetic assay initial rates were determined by following the fluorescence of NADH depletion.
NCGC Assay Protocol Summary:
Three uL of substrate mix (final concentration, 50 mM Tris-Cl pH 8.0, 200 mM KCl, 15 mM MgCl2, 0.1 mM PEP, 4.0 mM ADP, and 0.2 mM NADH) was dispensed into black-solid 1536 well plates. 23 nL of compounds were delivered by a pin tool and 1 uL of enzyme mix (final concentrations, 10 nM hPK-M1 and 1 uM of LDH) was added. Plates were immediately placed in ViewLux (Perkin Elmer) and NADH fluorescence was determined at 30 second exposure intervals for between 3 and 6 minutes. Data were normalized to the uninhibited controls.

SMILES	outcome
O=S(=O)(c1ccc2c(c1)OCCO2)N1CCN(S(=O)(=O)c2c(F)cccc2F)CC1	inactive
Cc1ccc(NS(=O)(=O)c2ccc3c(c2)N(C)C(=O)CO3)cc1C	inactive
Cc1cc(C)n2c(Nc3ccccc3)c(-c3ccc(C)o3)nc2n1	inactive
Cc1ccc(NS(=O)(=O)c2ccc3c(c2)CCC(=O)N3)cc1	inactive
Cc1ccc(NS(=O)(=O)c2ccc3ccccc3c2)cc1C	inactive
O=C1CCc2cc([S+](=O)([O-])NC3CCOCC3)ccc2N1	inactive
Cn1c2cc(S(C)=O)sc2c2cnn(Cc3cccc(O)c3)c(=O)c21 (stereo not given)	inactive
CN(C)c1cccc(S(=O)(=O)N2CCCN(S(=O)(=O)c3ccc4c(c3)OCCO4)CC2)c1	inactive
Cc1ccc(NC(=O)c2ccc3c(c2)CCC(=O)N3)cc1C	inactive
Cc1ccc(N[S+](=O)([O-])c2cc3c(cc2CCc2ccccc2)NC(=O)CO3)cc1C	inactive
CC(=O)N1c2ccc(S(=O)(=O)Nc3ccc(C)c(C)c3)cc2CC1C (stereo not given)	inactive
CNc1cc2c(cc1S(=O)(=O)Nc1ccc(C)c(C)c1)CCC(=O)N2	inactive
COc1ccccc1OC1=NS(=O)(=O)c2ccccc21	inactive
CSc1cc2c(s1)c1cnn(Cc3cccc(O)c3)c(=O)c1n2C	inactive
O=C1c2ccccc2C(=O)N1c1nccs1	inactive
Cc1ccc(NS(=O)(=O)c2cc3c(cc2N2CCC2)NC(=O)CC3)cc1C	inactive
Cc1ccc(NS(=O)(=O)c2cc3c(cc2F)NC(=O)CC3)cc1C	inactive
COc1cc(N2C(=O)c3ccccc3C2=O)c2ncccc2c1	inactive
Cc1ccc(NS(=O)(=O)c2cc3c(cc2Cl)CCC(=O)N3)cc1Cl	inactive
COc1ccc(-c2nc3cccc(C)n3c2Nc2ccc(C)cc2)cc1	inactive

SMILES	outcome
Cc1ccn2c(NC3CCCCC3)c(-c3ccc(C)o3)nc2c1	inactive
Cc1ccc(NS(=O)(=O)c2cc3c(cc2N(C)C)NC(=O)CC3)cc1C	inactive
O=C1CCc2cc(S(=O)(=O)NCc3ccccc3)ccc2N1	inactive
Cc1cc(NS(=O)(=O)c2ccc3c(c2)CCC(=O)N3)ccc1F	inactive
O=C1c2ccccc2C(=O)N1c1cnc2ccccc2c1	inactive
Cc1ccc(Nc2c(-c3ccc(C)o3)nc3cccc(C)n23)cc1	inactive
O=C1c2ccccc2C(=O)N1c1cccc(O)c1	inactive
CSc1cc2c(s1)c1cnn(Cc3cccc(N)c3)c(=O)c1n2C	inactive
Cc1ccc(NS(=O)(=O)c2ccc(N3CCCC3=O)cc2)cc1C	inactive
COc1ccc(Nc2c(-c3ccc(C)o3)nc3ccccn23)cc1	inactive
Cc1ccc2nc(-c3ccc(C)o3)c(Nc3ccc4c(c3)OCO4)n2c1	inactive
Cc1cc(N2C(=O)c3ccccc3C2=O)no1	inactive
O=C1c2ccccc2C(=O)N1c1cccnc1	inactive
O=S1(=O)N=C(Oc2ccc(Cl)cc2)c2ccccc21	inactive
Fc1ccccc1-c1ccc(-c2nc3ccc(Cl)cn3c2Nc2ccc(Cl)cc2)o1	inactive
Cc1ccc(NS(=O)(=O)c2cc3c(cc2N(C)C)CCC(=O)N3)cc1C	inactive
Cc1ccc(Nc2c(-c3ccc(C)s3)nc3cccc(C)n23)cc1	inactive
CNc1cccc(S(=O)(=O)N2CCN(S(=O)(=O)c3ccc4c(c3)OCCO4)CC2)c1	inactive
Cc1ccccc1OC1=NS(=O)(=O)c2ccccc21	inactive
Cc1ccc(Nc2c(-c3ccsc3)nc3cccc(C)n23)cc1	inactive
